Results filed as inconclusive are left out. The source made the active and inactive calls. Unless noted, calls follow the shape of the dose curve; as a rule, active = well fitted curve in the direction sought with a large enough effect in the repeat runs; inconclusive = weak or mixed curves; inactive = no such curve, though single readings can be large; an effect the other way counts as inactive or inconclusive.
How the values were obtained:
[1] = target: Retinoic acid receptor RXR-alpha (Homo sapiens) (UniProt P19793); test: qHTS assay to identify small molecule agonists of the RXR signaling pathway (AID 1159527; calls by dose curve; also: nearly all actives have a fitted effect of over 35% in size)
Outline: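 qHTS of the Tox21 10K library in GeneBLAzer RXR-alpha HEK 293T cells carrying a beta-lactamase reporter […]; 16 hr treatment, 9-cis retinoic acid as agonist control, FRET read-out.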

[2] = qHTS assay to identify small molecule agonists of the RXR signaling pathway - cell viability counter screen (AID 1159529); also: series mostly up to about 77 µM; nearly all actives have a fitted effect of over 50% in size
Outline: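 Cell viability is measured by CellTiter-Glo luminescence, 30 min at room temperature, in wells already read for beta-lactamase. Engineered HEK 293T cells (RXR-alpha-UAS-bla) are dosed 16 hr at 37 C. Tetraoctyl ammonium bromide serves as positive control.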

[3] = qHTS assay to identify small molecule antagonists of the retinoid acid receptor (RAR) signaling pathway - cell viability counter screen (AID 1159551); also: nearly all actives have a fitted effect of over 35% in size
Outline: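 ATP-based viability, C3RL4 cells, 6 h at 37 C with 1 uM final retinol co-added after compound; luminescence read 30 min post CellTiter-Glo, RT.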

[4] = qHTS assay to identify small molecule antagonists of the retinoic acid receptor (RAR) signaling pathway (AID 1159552; also: nearly all actives have a fitted effect of over 50% in size)
Outline: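 Quantitative HTS in C3RL4 RARE-luciferase reporter cells. Compounds were added with 1 uM (final) retinol; luminescence was read after 6 hr.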

[5] = qHTS assay to identify small molecule agonists of the retinoic acid receptor (RAR) signaling pathway (AID 1159553)
Outline: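 Quantitative high-throughput format: the Tox21 10K library was tested on C3RL4 RARE-luciferase cells for 6 hr at 37 C and 5% CO2, with luminescence measured after a 30 min room-temperature reagent step.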

[6] = qHTS assay to identify small molecule antagonists of the estrogen related receptor (ERR) signaling pathway from Tox21 library - cell viability counter screen (AID 1224834); also: nearly all actives have a fitted effect of over 30% in size
Outline: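 Compounds in DMSO were pinned onto ERR cells that had been incubated for 6 h, and the plates were held at 37 C for 17.5 h. CellTiter-Fluor reagent was then added and fluorescence was measured after 30 min.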

[7] = target: Luciferin 4-monooxygenase (Photinus pyralis) (UniProt P08659); test: qHTS assay to identify small molecule inhibitors of firefly luciferase (AID 1224835); also: series mostly up to about 120 µM; nearly all actives have a fitted effect of over 25% in size
Outline: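 Biochemical qHTS: compounds run as interplate titrations against purified firefly enzyme, with D-luciferin and ATP each at its KM concentration. Light output recorded by CCD imaging.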

[8] = qHTS assay to identify small molecule agonists of the constitutive androstane receptor (CAR) signaling pathway - cell viability counter screen (AID 1224836); also: series mostly up to about 92 µM; nearly all actives have a fitted effect of over 45% in size
Outline: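 Counter screen multiplexed with the CAR reporter readout: HepG2 cells co-transfected with hCAR and the CYP2B6-2.2kb construct receive a 15-concentration compound series and 0.75 uM PK11195 (final), then CellTiter-Fluor fluorescence is read after 23 h.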

[9] = target: Nuclear receptor subfamily 1 group I member 3 (Homo sapiens) (UniProt Q14994); test: qHTS assay to identify small molecule antagonists of the constitutive androstane receptor (CAR) signaling pathway (AID 1224838);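 also: HepG2 cells stably expressing hCAR with CYP2B6 luciferase reporter stimulated by CITCO; nearly all actives have a fitted effect of over 40% in size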
Outline: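 Luminescence from a CYP2B6-2.2kb promoter reporter in hCAR-expressing HepG2 cells reflects CAR signaling. Cells received compounds at 15 concentrations and 50 nM CITCO (final), then incubated 24 h at 37 C/5% CO2.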

[10] = target: Nuclear receptor subfamily 1 group I member 3 (Homo sapiens) (UniProt Q14994); test: qHTS assay to identify small molecule agonists of the constitutive androstane receptor (CAR) signaling pathway (AID 1224839); also: series mostly up to about 92 µM; nearly all actives have a fitted effect of over 15% in size
Outline: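 A 15-concentration quantitative screen uses HepG2 cells co-transfected stably with human CAR and CYP2B6-2.2kb reporter. Treatment lasts 24 h with 0.75 uM PK11195 final present; ONE-Glo luminescence is the signal.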

[11] = qHTS assay to identify small molecule antagonists of the estrogen related receptor signaling pathway with the pleiotropic PPARgamma coactivator (PGC) from Tox21 10K library - cell viability counter screen (AID 1224840; active = well fitted cell-killing curve with a large enough effect in the repeat runs, not every such curve was filed as active; also: nearly all actives have a fitted effect of over 40% in size)
Outline: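 Cell viability is measured by CellTiter-Fluor fluorescence in PGC/ERR cells that receive compounds after a 6-hour attachment period and are then incubated 17.5 hours at 37 C.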

[12] = qHTS assay to identify small molecule antagonists of the estrogen related receptor signaling pathway with the pleiotropic PPARgamma coactivator (PGC) from Tox21 10K library (AID 1224841; call rule not given here; also: series mostly up to about 92 µM; actives are mostly falling curves and most rising ones were filed inactive; nearly all actives have a fitted effect of over 50% in size)
Outline: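 Cells stably carrying the PGC/ERR reporter, seeded at 2,000 per well, received pin-transferred compounds 6 h post-plating. Exposure lasted 18 h at 37 C. Signal: One-Glo luminescence.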

[13] = qHTS assay to identify small molecule agonists of the estrogen related receptor signaling pathway with the pleiotropic PPARgamma coactivator (PGC) from Tox21 10K library (AID 1224842); also: nearly all actives have a fitted effect of over 15% in size
Outline: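 PGC/ERR reporter cell line, 2,000 cells per well, incubated 6 h at 37 C before 23 nL compound in DMSO was added. After 18 h at 37 C, One-Glo luminescence read following 30 min at room temperature.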

[14] = qHTS assay to identify small molecule agonists of the hypoxia (HIF-1) signaling pathway - cell viability counter screen (AID 1224844; calls by dose curve; also: nearly all actives have a fitted effect of over 50% in size)
Outline: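 Viability counter screen: HRE-bla ME-180 cells plated 5 hrs before compound addition, treated 17 hrs at 37C and 5% CO2, then CellTiter-Glo added after the FRET reporter read; luminescence after 30 min.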

[15] = qHTS assay to identify small molecule agonists of H2AX (AID 1224845; active = well fitted activation curve with a large enough effect in the signal ratio in the repeat runs, not every such curve was filed as active; the % refers to the signal ratio)
Outline: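 Wild-type CHO-K1 cells, plated overnight, exposed 3hr at 37C to 15 concentrations (0.76% DMSO final). Lysed, then HTRF anti-pH2AX (S139) cryptate and anti-H2AX-d2 antibodies, 24 hr room temperature; 665/620 nm emission read.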

[16] = qHTS assay to identify small molecule agonists of the hypoxia (HIF-1) signaling pathway (AID 1224846; active = well fitted activation curve with a large enough effect in the signal ratio in the repeat runs, not every such curve was filed as active; the % refers to the signal ratio)
Outline: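 Agonist mode reporter screen. ME-180 cells stably expressing bla under HRE control received test compounds in DMSO for 17 hrs (37C, 5% CO2), and beta-lactamase activity was then detected with the CCF4-AM FRET substrate.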

[17] = qHTS assay to identify small molecule agonists of H2AX - cell viability counter screen (AID 1224847; calls by dose curve; also: top concentration of the series differs between compounds; nearly all actives have a fitted effect of over 30% in size)
Outline: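 We seed wild-type CHO-K1 cells overnight, treat them for 3 hr at 37C with compounds in 15-concentration series, and quantify remaining viability by CellTiter-Glo luminescence.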

[18] = qHTS assay to identify small molecule antagonists of the estrogen related receptor (ERR) signaling pathway from Tox21 library (AID 1224848); also: nearly all actives have a fitted effect of over 50% in size
Outline: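 Quantitative high-throughput format: ERR reporter cells (2,000/well) pre-incubated 6 h, treated 18 h at 37 C with compounds in DMSO alongside positive and negative controls, then read by ONE-Glo luminescence.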

[19] = qHTS assay to identify small molecule antagonists of the constitutive androstane receptor (CAR) signaling pathway - cell viability counter screen (AID 1224837); also: series mostly up to about 92 µM; nearly all actives have a fitted effect of over 45% in size
Outline: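 Cells are seeded, rested 4 hr at 37 C/5% CO2, dosed with compound (15-point series) and 50 nM CITCO, incubated a further 23 hr, and then CellTiter-Fluor reagent is added before fluorescence is read. The line is HepG2 with stable hCAR and CYP2B6-2.2kb.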

[20] = target: Thyrotropin receptor (Homo sapiens) (UniProt P16473); test: qHTS assay to identify small molecule agonists of the thyroid stimulating hormone receptor (TSHR) signaling pathway (AID 1224843; calls by dose curve; also: nearly all actives have a fitted effect of over 45% in size)
Outline: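 Agonist-mode screen: TSHR HEK293 cells received test chemicals for half an hour at room temperature, then HTRF cAMP detection reagents for one hour prior to fluorescence measurement. Each chemical ran as a 15-concentration series, triplicated.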
% is scaled to controls: 0 for no effect and ±100 for the full control effect.

Thyrotropin receptor (Homo sapiens), sequence (P16473 whole entry, looked up): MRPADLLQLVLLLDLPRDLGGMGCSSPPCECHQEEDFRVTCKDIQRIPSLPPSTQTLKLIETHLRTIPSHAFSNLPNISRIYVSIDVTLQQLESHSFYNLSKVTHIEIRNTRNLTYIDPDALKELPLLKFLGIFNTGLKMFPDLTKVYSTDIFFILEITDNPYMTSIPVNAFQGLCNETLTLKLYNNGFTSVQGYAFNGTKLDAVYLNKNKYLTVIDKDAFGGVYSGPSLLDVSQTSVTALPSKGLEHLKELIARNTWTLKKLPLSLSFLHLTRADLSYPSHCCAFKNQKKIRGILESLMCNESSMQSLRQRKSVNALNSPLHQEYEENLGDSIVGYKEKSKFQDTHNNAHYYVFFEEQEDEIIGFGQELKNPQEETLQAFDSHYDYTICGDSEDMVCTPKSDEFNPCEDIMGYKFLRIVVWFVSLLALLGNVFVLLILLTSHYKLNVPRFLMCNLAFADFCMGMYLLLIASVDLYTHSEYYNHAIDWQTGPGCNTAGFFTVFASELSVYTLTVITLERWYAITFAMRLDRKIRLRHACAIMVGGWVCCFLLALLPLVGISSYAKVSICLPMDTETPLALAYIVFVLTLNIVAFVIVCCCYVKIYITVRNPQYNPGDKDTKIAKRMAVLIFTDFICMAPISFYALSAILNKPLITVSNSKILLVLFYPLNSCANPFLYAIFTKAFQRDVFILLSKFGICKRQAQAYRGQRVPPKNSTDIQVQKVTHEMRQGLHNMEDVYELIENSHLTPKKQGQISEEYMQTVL
Retinoic acid receptor RXR-alpha (Homo sapiens), sequence (P19793 whole entry, looked up): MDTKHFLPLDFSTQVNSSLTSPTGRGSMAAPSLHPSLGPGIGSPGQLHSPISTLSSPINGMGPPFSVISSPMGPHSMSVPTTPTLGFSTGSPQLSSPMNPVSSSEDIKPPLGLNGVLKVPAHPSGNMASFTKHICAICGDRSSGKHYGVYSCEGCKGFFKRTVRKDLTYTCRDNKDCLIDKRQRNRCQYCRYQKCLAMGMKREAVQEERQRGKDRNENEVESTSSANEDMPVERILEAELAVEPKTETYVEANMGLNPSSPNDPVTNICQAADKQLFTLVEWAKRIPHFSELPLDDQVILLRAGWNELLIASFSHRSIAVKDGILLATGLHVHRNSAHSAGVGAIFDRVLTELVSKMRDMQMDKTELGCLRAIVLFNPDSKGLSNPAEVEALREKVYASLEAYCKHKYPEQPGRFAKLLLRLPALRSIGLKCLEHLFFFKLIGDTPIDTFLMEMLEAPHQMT
Luciferin 4-monooxygenase (Photinus pyralis), sequence (P08659 whole entry, looked up): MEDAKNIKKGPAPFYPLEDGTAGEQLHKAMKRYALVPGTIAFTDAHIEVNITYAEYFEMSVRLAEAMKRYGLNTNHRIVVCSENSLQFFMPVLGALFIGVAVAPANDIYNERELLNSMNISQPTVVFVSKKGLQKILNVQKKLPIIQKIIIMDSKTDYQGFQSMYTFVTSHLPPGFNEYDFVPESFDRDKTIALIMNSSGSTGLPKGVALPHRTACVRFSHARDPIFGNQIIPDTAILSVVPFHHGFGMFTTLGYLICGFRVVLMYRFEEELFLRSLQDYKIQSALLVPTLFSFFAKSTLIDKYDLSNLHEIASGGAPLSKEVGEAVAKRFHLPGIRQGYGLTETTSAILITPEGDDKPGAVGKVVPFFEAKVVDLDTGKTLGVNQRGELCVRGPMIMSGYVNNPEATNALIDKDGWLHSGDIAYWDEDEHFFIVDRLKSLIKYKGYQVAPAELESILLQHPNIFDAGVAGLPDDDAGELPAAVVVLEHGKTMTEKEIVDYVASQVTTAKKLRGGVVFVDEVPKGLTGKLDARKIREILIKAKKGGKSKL
Nuclear receptor subfamily 1 group I member 3 (Homo sapiens), sequence (Q14994 whole entry, looked up): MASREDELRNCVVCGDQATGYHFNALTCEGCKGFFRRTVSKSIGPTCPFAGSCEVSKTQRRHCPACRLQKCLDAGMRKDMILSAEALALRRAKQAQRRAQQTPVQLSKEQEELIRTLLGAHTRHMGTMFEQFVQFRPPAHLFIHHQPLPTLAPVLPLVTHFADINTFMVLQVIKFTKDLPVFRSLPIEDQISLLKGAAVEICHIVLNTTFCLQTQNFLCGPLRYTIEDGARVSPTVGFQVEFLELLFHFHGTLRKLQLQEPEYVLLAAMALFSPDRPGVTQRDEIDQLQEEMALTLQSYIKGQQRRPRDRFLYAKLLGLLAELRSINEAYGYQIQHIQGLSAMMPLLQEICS

CCCC(=O)OCCC(C)CCC=C(C)C (stereo unspecified)
inactive: Potency [1] | outcome [2] | outcome [3] | outcome [4] | Potency [5] | outcome [6] | Potency [7] | outcome [8] | Potency [9] | Potency [10] | outcome [11] | outcome [12] | outcome [13] | outcome [14] | outcome [15] | outcome [16] | outcome [17] | Potency [18]

CCCCCC/C=C/C(=O)OC
inactive: Potency [1] | outcome [2] | outcome [3] | outcome [4] | Potency [5] | outcome [6] | Potency [7] | outcome [8] | outcome [19] | outcome [11] | outcome [20] | outcome [14] | outcome [15] | outcome [16] | outcome [17]

CCN1CCCC1CN (stereo unspecified)
inactive: Potency [1] | outcome [2] | outcome [3] | outcome [4] | Potency [5] | outcome [6] | Potency [7] | outcome [8] | Potency [9] | Potency [10] | outcome [11] | outcome [20] | outcome [14] | outcome [15] | outcome [16] | outcome [17]

CC1OCCC1=O (stereo unspecified)
inactive: Potency [1] | outcome [2] | outcome [3] | outcome [4] | Potency [5] | outcome [6] | Potency [7] | outcome [8] | outcome [19] | Potency [9] | Potency [10] | outcome [20] | outcome [14] | outcome [15] | outcome [16] | outcome [17]

CCCCCCCCCCCCCCCCCCOCCO
inactive: activation [1] 5.49% [at 15.8 µM] | activity change, negative = cytotoxicity [2] -0.661% [at 15.8 µM] | activity change, negative = cytotoxicity [3] -1.36% [at 19 µM] | activity, negative = inhibition [4] -13.7% [at 19 µM] | Potency [5] | viability change, negative = cytotoxic [6] -3.06% [at 19 µM] | activity change, negative = inhibition [7] -2.69% [at 23.6 µM] | viability change, negative = cytotoxic [8] -7.83% [at 19 µM] | activity change, negative = cytotoxicity [19] 0.177% [at 19 µM] | activity, negative = inhibition [9] -10.5% [at 19 µM] | activation [10] -0.275% [at 19 µM] | activation [20] -2.81% [at 19 µM] | activation (H2AX phosphorylation) [15] -3.63% [at 31.6 µM] | activation [16] 0.444% [at 15.8 µM] | activity change, negative = cytotoxicity [17] -6.52% [at 31.6 µM]

CC(S)C(C)S (stereo unspecified)
inactive: Potency [1] | outcome [2] | outcome [3] | outcome [4] | Potency [5] | outcome [6] | Potency [7] | outcome [8] | outcome [19] | Potency [9] | Potency [10] | outcome [20] | outcome [14] | outcome [15] | outcome [16] | outcome [17]

C=CCN1C[C@H](C(=O)N(CCCN(C)C)C(=O)NCC)C[C@@H]2c3cccc4[nH]cc(c34)C[C@H]21
inactive: Potency [1] | outcome [2] | outcome [3] | outcome [4] | Potency [5] | outcome [6] | Potency [7] | outcome [8] | Potency [9] | Potency [10] | outcome [11] | outcome [20] | outcome [15] | outcome [16] | outcome [17]
